Pf growth 96h – inhibits malaria parasite growth, 96 h; P. falciparum luciferase reporter growth, 96 h; Potency, µM (series often up to 28.7 µM), for the others: at the highest dose activity change, negative = inhibition, usual class: inhibitors; actives 6.9% (n = 320,000); AID 504834; active = well fitted inhibition curve with a large enough effect; inconclusive = small, poorly fitted or top-dose-only effect, or another doubt; inactive = no such curve, though single readings can be large or run the other way; note: potency is the fitted concentration of half-maximal effect; % is set by controls: 0 for no effect and ±100 for the full control effect
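Parasite growth measured via integrated firefly luciferase reporter in P. falciparum. Infected erythrocytes at 2% hematocrit, 0.05% parasitemia final were treated 96 hours at 37 C under 5% CO2, and luminescence was read.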
SARS PLpro yeast – SARS-CoV PLP inhibition in yeast. S. cerevisiae expressing SARS-CoV PLpro, growth rescue. Potency, µM (highest dose often 32.9 µM), for inactives: at the top dose activity, positive = growth rescue, usual class: activators. actives 0.19% (n = 330,000). AID 485353; note: potency is the fitted concentration of half-maximal effect; 0% is about no effect; nearly all actives have a fitted effect of over 55% in size
NS1 inh – blocks influenza NS1 protein function; AID 2326; actives 0.4% (n = 270,000); Potency, µM (series often up to 46.1 µM), inactives show at the top dose activity, positive = more growth; note: potency is the fitted concentration of half-maximal effect; actives are rising curves; nearly all actives have a fitted effect of over 50% in size
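Growth recovery, yeast-based: influenza A NS1 expressed in S. cerevisiae causes slow growth, and suppressors are detected by OD600. The parent strain without NS1 is used as positive control.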
Pf growth 48h – P. falciparum growth inhibition at 48 hours (one generation). P. falciparum luciferase growth in erythrocytes, 48 h. Potency, µM (top dose mostly 28.7 µM), inactives show at the highest dose activity change, negative = inhibition, actives largely listed as inhibitors. actives 5.9% (n = 310,000). AID 504832; active = well fitted inhibition curve with a large enough effect; inconclusive = small, poorly fitted or top-dose-only effect, or another doubt; inactive = no such curve, though single readings can be large or run the other way; note: potency is the fitted concentration of half-maximal effect; % is set by controls: 0 for no effect and ±100 for the full control effect
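Luminescence readout; reporter = integrated firefly luciferase in P. falciparum. RBC culture at 2% hematocrit, 0.1% parasitemia final, 37 C/5% CO2; decreased signal taken as growth inhibition.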
Cycloheximide cs – counter-screen for Shiga toxin inhibitors: cycloheximide protein synthesis inhibition; cell reporter, cycloheximide protein synthesis inhibition counterscreen; max response, %; AID 2314; actives 12% (n = 300,000); in the data active = max response mostly above about 13%, no sharp cut-off; inactive = mostly below about 14%; note: read at 38.3 µM for the half of the compounds with a filed dose; 0% is about no effect
Shiga toxin inh – Shiga toxin inhibition | AID 2315 | actives 9.2% (n = 290,000) | inhibition, % at 38.7 µM | Vero cells, Shiga toxin protein synthesis inhibition reporter; in the data active = inhibition mostly above about 28%, no sharp cut-off; inactive = mostly below about 43%; note: 0% is about no effect
Starred values were filed as active, the others as inactive. Rows were chosen to be rich in hits. Some 21% of all compounds tested hit in one or more screens of this group. Unless noted, calls come from the whole dose curve.

For COc1ccc(-c2ccc3oc(-c4ccsc4)cc(=O)c3c2)cn1 the results were SARS PLpro yeast -8.4%.
CC(=O)NCCC1CCCCN1C(=O)c1cc(COc2cc(C)ccc2C)on1 (stereo unspecified) was read as Pf growth 96h 28.1%, SARS PLpro yeast 9.8%, NS1 inh -6.5%, Pf growth 48h 25.0%, Cycloheximide cs 44.7* and Shiga toxin inh 101.2*.
O=C(Nc1ccc2ccccc2c1)[C@@H]1C[C@H]1[C@@H](NP(=O)(c1ccccc1)c1ccccc1)c1ccccc1 was read as Pf growth 96h inconclusive, SARS PLpro yeast -17.0%, NS1 inh inconclusive, Pf growth 48h 9.28µM*, Cycloheximide cs 9.3 and Shiga toxin inh 25.5.
Cc1ccc2nc(SCC(=O)c3cc(C)n(C)c3C)[nH]c2c1 was read as Pf growth 96h -70.1%, SARS PLpro yeast -23.5%, NS1 inh 0.7%, Cycloheximide cs 13.4 and Shiga toxin inh 28.1.
Screening Cc1ccc(-c2nc3ncccn3c2Nc2ccc3c(c2)OCCO3)cc1 returned Pf growth 96h 11.7µM*, SARS PLpro yeast 0.1%, NS1 inh -7.9%, Cycloheximide cs 3.2 and Shiga toxin inh -5.3.
Cc1ccc2nc(SCC(=O)Nc3cccnc3Cl)[nH]c2c1 was read as Pf growth 96h -19.9%, SARS PLpro yeast -2.9% and Pf growth 48h -28.6%.
`CCC(=O)N1CCN(c2ccc(NC(=O)c3ccco3)cc2)CC1` gave Pf growth 96h -7.2%, SARS PLpro yeast 1.7%, NS1 inh -16.1%, Pf growth 48h 72.8%, Cycloheximide cs 27.7* and Shiga toxin inh 31.1*.
O=C(CNC(=O)c1nn(Cc2ccccc2)c(=O)c2ccccc12)Nc1ccc(F)c(F)c1F was read as SARS PLpro yeast -3.0%.
For c1csc(-c2cn3ccc4ccccc4c3n2)c1 the results were Pf growth 96h 105.2%, SARS PLpro yeast -0.9%, NS1 inh 1.7%, Pf growth 48h 0.262µM*, Cycloheximide cs 1.0 and Shiga toxin inh -18.1.
`Cc1cc(=O)[nH]c(SCC(=O)N2CCN(S(=O)(=O)c3ccccc3)C2)n1` gave Pf growth 96h 3.2%, SARS PLpro yeast -3.7%, Pf growth 48h 12.7%, Cycloheximide cs -1.2 and Shiga toxin inh 48.0.
For O=C(NCc1ccc(Cl)cc1)C(=O)NCC1OCCN1C(=O)c1ccc(Cl)cc1 (stereo unspecified) the results were Pf growth 96h -24.8%, SARS PLpro yeast -3.4%, Pf growth 48h -22.7%, Cycloheximide cs -6.5 and Shiga toxin inh 26.0.
`Cc1ccc(Cl)cc1NC(=O)C[n+]1ccc(Cc2ccc([N+](=O)[O-])cc2)cc1` gave Pf growth 96h 1.85µM*, SARS PLpro yeast 1.8%, Pf growth 48h inconclusive, Cycloheximide cs -1.8 and Shiga toxin inh -7.3.
Cc1cc(C)c(NC(=O)CO/N=C2\CCCc3nonc32)c(C)c1 was read as Pf growth 96h 2.4%, SARS PLpro yeast 3.6%, NS1 inh 6.1%, Pf growth 48h -2.7%, Cycloheximide cs -3.5 and Shiga toxin inh -16.7.
Screening CCc1ccc(C(=O)CSc2n[nH]c(-c3ccncc3)n2)cc1 returned Pf growth 96h 5.22µM*, SARS PLpro yeast -21.0%, NS1 inh -58.9%, Cycloheximide cs 2.8 and Shiga toxin inh -2.1.
Screening CCC(C)NC(=O)N1c2ccccc2Sc2ccccc21 (stereo unspecified) returned Pf growth 96h inconclusive, SARS PLpro yeast -1.7%, NS1 inh -9.3%, Pf growth 48h inconclusive, Cycloheximide cs 1.6 and Shiga toxin inh -1.7.
For CCOC(=O)c1oc2c(CN3CCN(C)CC3)c(O)ccc2c(=O)c1-c1ccccc1OC the results were Pf growth 96h 9.28µM*, SARS PLpro yeast 3.1%, NS1 inh -6.7%, Pf growth 48h -3.4%, Cycloheximide cs -4.1 and Shiga toxin inh 1.5.

Screening results as filed in PubChem.
